# From article PMC5540273 (PLoS ONE, 2017)
# Tested on: T1, MRCKB
# T1 construct: gene CDC42BPB
# Details: concentration: 1 μM,replicates: in singlicate; n = 1
# 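Further: KINOMEscan kinase panel screen.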
row,Structure (SMILES),%Inh [%]
1,CCN1CCN(CCCC(=O)Nc2n[nH]c3nc(-c4ccc(O)cc4)c(Br)cc23)CC1 [SB-731579],0
2,COC(=O)c1cccc(NC(=O)NC2CCN(c3ccnc(Nc4cc(OC)c(OC)c(OC)c4)n3)C2)c1 (stereo not shown) [GSK1379767],0
3,Cn1cc(-c2cccc3c(N)c(C(N)=O)nnc23)cn1,3
4,Cn1ccc2ncnc(Oc3ccc(NC(=O)Nc4cccc(C(F)(F)F)c4)c(F)c3)c21,0
5,COc1cc(Nc2nccc(N3CCC(NC(=O)c4cccc(C#N)c4)C3)n2)cc(OC)c1OC (stereo not shown) [GSK1379751],0
6,c1ccc(Oc2ccc(Nc3ccnc4ccc(-c5ccccn5)cc34)cc2)cc1 [GW407034],9
7,C[C@@H](Oc1cc(-n2cnc3cc(-c4cnn(C)c4)ccc32)sc1C(N)=O)c1ccccc1Cl [GSK580432],3
8,FC(F)(F)c1cc(Br)cc(Nc2nccc(-c3cnn4ncccc34)n2)c1 [GW810578],0
9,COc1cccc(CNC(=O)NC2CCN(c3ccnc(Nc4cc(OC)c(OC)c(OC)c4)n3)C2)c1 (stereo not shown) [GSK1379765],0
10,Cc1n[nH]c2cc(Nc3ccnc(Nc4cccc(CN5CCOCC5)c4)n3)ccc12 [GW682569],0
11,O=C(NCC1CC1)c1ccc(-c2cc(C(=O)NC3CC3)ccc2F)cc1 [GW810445],0
12,Cc1nnc(-c2ccc3occ(-c4ccc(S(C)=O)cc4)c3n2)o1 (stereo not shown),43
13,COC(=O)c1cccc(NC(=O)NC2CCN(c3ccnc(NCc4ccc(F)cc4)n3)CC2)c1 [GSK1379860],0
14,Cc1cccc2c(-c3ccncc3)c(-c3ccc(F)cc3)nn12.Cl [GW461487],4
15,O=C(Nc1n[nH]c2cc(-c3ccco3)ccc12)C1CC1 [SB-737447],1
16,CN(c1ccccc1CNc1nc(Nc2ccc3c(c2)CC(=O)N3)ncc1C(F)(F)F)S(C)(=O)=O,0
17,CC(=O)Nc1nc2cnc(Nc3cc(NC(=O)c4cccc(CC(C)(C)C#N)c4)ccc3C)nc2s1,0
18,COc1ccc(Nc2nccc(N3CCC(NC(=O)c4cccc(C#N)c4)C3)n2)cc1 (stereo not shown) [GSK1379730],0
19,CS(=O)c1ccc(-c2coc3ccc(-c4n[nH]c(=O)o4)cc23)cc1 (stereo not shown),0
20,CS(=O)(=O)Nc1ccc(-c2ccnc3[nH]ccc23)cc1 [GSK993273],9
21,Cn1ccc2ncnc(Oc3ccc(NC(=O)Nc4cnn(C(C)(C)C)c4)c(Cl)c3)c21,0
22,Cl.c1ccc(Oc2ccc(Nc3ccnc4cc(-c5ccc(CN6CCNCC6)o5)ccc34)cc2)nc1 [GW567142],0
23,CSc1nccc(-c2c(-c3ccc(F)cc3)ncn2CCCN2CCOCC2)n1.Cl [SB-217146],0
24,C[C@@H](Oc1cc(-n2cnc3ccc(-c4ccncc4)cc32)sc1C(N)=O)c1ccccc1Cl [GSK483724],10
25,Nc1nccc(-c2ccc3c(N)n[nH]c3c2)n1 [GSK1034945],5
26,CC(C(=O)NC1CCN(c2ccnc(Nc3ccc(F)cc3)n2)C1)c1ccc(Cl)cc1 (stereo not shown) [GSK1379713],0
27,C[C@@H]1CCN(C(=O)N2CCCC2)C[C@@H]1N(C)c1ncnc2[nH]ccc12,0
28,NC(=O)c1ccc(-c2cc3ncnc(SCC(=O)O)c3s2)cc1,0
